Bioassay records (PubChem)
Abeta rescue: A-beta toxicity reversal in yeast; yeast expressing A-beta42, growth rescue, OD600, 48 h; response scale: 0% DMSO, 100% iron-clioquinol control; Potency, µM (doses to about 46.1 µM), actives largely listed as activators; hit rate 0.063% among 410,000; further: nearly all actives have a fitted effect of over 55% in size
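Yeast A-beta toxicity model in growth medium with pinned compounds, 48 h at 30 C; growth read as absorbance at 600 nm. Normalized to FeCl3/clioquinol equimolar mix (positive) and DMSO (negative).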
TDP43 rescue: TDP-43 toxicity inhibition in yeast. TDP-43 expressing yeast growth rescue, BacTiter-Glo, 24 h. Potency, µM (titrated, usually from 46.1 µM), without a hit: at the highest dose growth rescue (activation), usual class: activators. hit rate 1.8% among 410,000. AID 652104; further: % of control where 0% means no effect; nearly all actives have a fitted effect of over 50% in size
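Yeast cells expressing TDP-43 under galactose induction are exposed to compounds for 24 hr at 30 deg C. BacTiter-Glo luminescence measures growth, so protective compounds score as activators.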
aSyn yeast inh: inhibitors of alpha-synuclein toxicity in yeast. Yeast expressing alpha-synuclein, growth rescue, BacTiter-Glo, 24 h. Potency, µM (series often up to 46.1 µM), for inactives: at the highest dose growth rescue (activation), hits mostly activators. hit rate 0.14% among 370,000. AID 652106; further: % of control where 0% means no effect; nearly all actives have a fitted effect of over 65% in size
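Rescue of yeast growth: cells expressing toxic alpha-synuclein, induced in galactose at OD600 0.02, incubated with compound 24 h at 30 C. ATP luminescence quantified growth; inhibitors of toxicity appear as activators.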
Mito fusion act: inhibitors of mitochondrial division or activators of mitochondrial fusion; S. cerevisiae fusion-defective mutant growth rescue, CellTiterGlo 48 h; Potency, µM (highest dose often 46.1 µM), for the others: top-dose growth rescue (activation), hits mostly activators; hit rate 0.23% among 320,000; AID 485298; further: % of control where 0% means no effect; nearly all actives have a fitted effect of over 45% in size
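Temperature-sensitive fusion-defective S. cerevisiae (e.g. fzo1-1, mgm1-5) were grown with compound in YPEG medium (3% ethanol, 3% glycerol) for 48 hours at 37C. Growth rescue was measured as viability by CellTiterGlo luminescence after 10 minutes at ambient.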
FUS yeast rescue: suppressors of FUS proteinopathy in yeast; AID 1347120; hit rate 0.24% among 390,000; S. cerevisiae FUS-expressing, growth rescue, OD600, 24 h; Potency, µM (doses to about 76.6 µM), actives largely listed as activators;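 further: plate controls were DMSO vehicle for no effect and reference control for full effect; nearly all actives have a fitted effect of over 55% in size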
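Yeast expressing FUS under galactose induction, OD 0.005 in 2% galactose medium; compounds in a dilution series, 24 h at 30C. Growth rescue by absorbance at 600 nm; CP55940 positive control, DMSO negative.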
* = called active by the depositor; i = inactive; ? = inconclusive; . = no result given; [ ] = another dose, or the depositor's remark. A selection: hits, their analogues and other compounds. The true share with any hit is near 2.2%. The call rests on the fitted dose curve; in most records, active means well fitted curve in the direction sought with a large enough effect; inconclusive means small, poorly fitted or top-dose-only effect, or another doubt; inactive means no such curve, though single readings can be large; an effect the other way counts as inactive or inconclusive. Potency means the concentration at half of the fitted maximal effect.

SMILES	Abeta rescue	TDP43 rescue	aSyn yeast inh	Mito fusion act	FUS yeast rescue
CCc1nc(Nc2ccccc2)c2oc3ccccc3c2n1	i	11µM*	.	6%	i
O=C(N/N=C/c1ccc(N2CCOCC2)cc1)c1ccccc1OCCOc1ccccc1	i	25µM*	4%	-2%	i
O=S(=O)(c1cnc(Cl)c(Cl)c1)N1CCN(c2ncccn2)CC1	i	11%	0%	1%	i
Cc1ccc2nc(N3CCC(C(=O)O)CC3)nc(-c3ccccc3)c2c1	i	22µM*	12%	7%	i
O=C(CSc1ncccn1)N/N=C/c1ccc(OC2CSC2)cc1	i	11µM*	6%	2%	i
COc1ccc(N2CCN(c3ncnc4scc(-c5ccc(C)cc5)c34)CC2)cc1	i	?	-1%	-8%	i
CCc1ccc(CN2CCCC(C(=O)Nc3ccc(-c4cscn4)cc3)C2)o1 (stereo not drawn)	i	-19%	4%	-9%	i
CC1(C)CC2CN(Cc3ccccc3)S(=O)(=O)N2C1 (stereo not drawn)	.	.	.	.	i
CC(=O)N1N=C(c2ccccc2)CC1c1cccc([N+](=O)[O-])c1 (stereo not drawn)	i	13µM*	4%	1%	i
Cc1ccc(NC(=O)COC(=O)c2ccccc2F)cc1S(=O)(=O)N1CCCCC1	?	15%	0%	8%	i
Nc1ccc(C(=O)OCC(=O)N2CCc3ccccc3C2)cc1[N+](=O)[O-]	i	9%	16%	11µM*	i
COc1c([N+](=O)[O-])ccc(N)c1N	.	.	-8%	.	.
CC1CCCC(NC(=O)CN(C)S(=O)(=O)c2cnc[nH]2)C1C (stereo not drawn)	i	24%	2%	?	i
Cc1ccc(CN(CC(O)COc2cccc3[nH]cc(C)c23)C(C)(C)C)cc1 (stereo not drawn)	i	9%	13%	5.6µM*	i
COc1cccc(Oc2nc(-c3ccncc3)nc3ccccc23)c1	i	13µM*	30%	15%	i
O=C(Nc1ccc(Nc2ccccc2)cc1)c1ccc(Cl)c([N+](=O)[O-])c1	i	-21%	1%	-17%	?
CC1(c2nnc(-c3ccc(F)cc3)o2)CC(c2c(Cl)cccc2Cl)=NO1 (stereo not drawn)	i	35µM*	-11%	?	i
CCOC(=O)C1=C(C)NC(C)=C(C(=O)OC)[C@H]1c1cccc([N+](=O)[O-])c1	.	.	1%	.	.
CC(C)CN1C(=O)/C(=C/c2cccs2)NC1=S	i	25µM*	-23%	7%	i
c1ccc(-c2cccc(CNc3nc(-c4ccccn4)nnc3-c3ccccc3)c2)cc1	.	.	.	.	32µM*
COc1cc(/C=C2/C=Cc3ccccc32)ccc1N(C)C	.	.	2%	.	.
COC(=O)[C@]12C[C@H](CC(=O)N3CCN(C(=O)C4CC4)CC3)C(=O)N(Cc3ccc(Cl)cc3Cl)C1=C[C@H](C(C)C)O[C@@H]2C1CC1	.	.	.	.	28µM*
CCN(CC(=O)Nc1ccc2c(c1)OCCO2)C(=O)/C=C/c1cccc(Br)c1	i	13µM*	15%	30%	i
CC(=O)Nc1nc(-c2ccc([N+](=O)[O-])cc2)cs1	i	10%	6%	2%	i
C/C(=N/OC(=O)c1ccc(C)cc1)c1cccs1	i	-12%	-18%	-5%	i
SMILES	Abeta rescue	TDP43 rescue	aSyn yeast inh	Mito fusion act	FUS yeast rescue
Cc1ccc(CN2CCCCC(NC(=O)c3ccc(F)cc3)C2=O)cc1 (stereo not drawn)	.	.	.	.	i
S=c1[nH]nc(COc2ccc3ccccc3c2)o1	i	11µM*	-7%	-2%	i
CC[C@@H](C)[C@H]1O[C@]2(CC[C@H]1C)C[C@@H]1C[C@@H](CC=C(C)[C@@H](O[C@H]3C[C@H](OC)[C@@H](O[C@H]4C[C@H](OC)[C@@H](O)[C@H](C)O4)[C@H](C)O3)[C@@H](C)C=CC=C3CO[C@@H]4[C@H](O)C(C)=C[C@@H](C(=O)O1)[C@]34O)O2	.	.	4%	2.3µM*	.
CN1CCC23c4ccccc4NC1C21CCN(C)C3Nc2ccccc21	i	6%	5%	.	i
S=c1[nH]nc(-c2ccc(Cl)cc2)n1-c1ccc2c(c1)OCCO2	i	-1%	-9%	-2%	i
CC(C)c1ccc(C2=CC(c3cccc(Cl)c3)n3c(nc4ccccc43)N2)cc1 (stereo not drawn)	i	18µM*	.	.	i
